High-throughput results: PubChem BioAssay, National Center for Advancing Translational Sciences (NCATS)
Sampled rows, rich in hits. Any-hit rate of the full collection: about 12%.
PLK1 PBD inh: PLK1 (human) polo-box domain binding inhibition; P53350; Plk1 PBD binding of FITC phosphopeptide, fluorescence polarization; Potency, µM, inactives show max response, negative = inhibition, hits mostly inhibitors; 360,000 compounds, 2.8% hits; note: potency is the fitted concentration of half-maximal effect; series mostly up to about 57 µM; % is set by controls: 0 for no effect and ±100 for the full control effect; nearly all actives have a fitted effect of over 65% in size
HP1b chromo inh: blocks HP1-beta chromodomain binding to methylated histone tails; P83916; AID 540317; AlphaScreen HP1-beta / biotin-H3K9me3 peptide binding; 390,000 compounds, 0.56% hits; Potency, µM (top dose mostly 114 µM), inactives show top-dose activity change, negative = inhibition, usual class: inhibitors; note: potency is the fitted concentration of half-maximal effect; nearly all actives have a fitted effect of over 70% in size
Target sequence (P83916 whole entry, looked up): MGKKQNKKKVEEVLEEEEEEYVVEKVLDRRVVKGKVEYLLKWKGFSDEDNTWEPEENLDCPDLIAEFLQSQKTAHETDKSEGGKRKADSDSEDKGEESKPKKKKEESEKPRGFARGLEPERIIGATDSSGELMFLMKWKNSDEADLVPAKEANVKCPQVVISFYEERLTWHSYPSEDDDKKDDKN
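HP1-beta protein (50 nM final) preincubated 30 min at room temperature with biotinylated H3(1-18)K9me3 peptide (50 nM) in PBS pH 7.4, 0.01% Tween-20, then compound added for 30 min. AlphaScreen streptavidin donor/nickel chelate acceptor beads (10 ug/mL final), 30 min dark, luminescence read.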
JMJD2A Tudor: blocks the human JMJD2A Tudor domain; AlphaScreen JMJD2A-Tudor / H3K4me3 peptide binding; Potency, µM (series often up to 114 µM), inactives show at the top dose activity change, negative = inhibition, most hits filed as inhibitors; 390,000 compounds, 4.4% hits; note: potency is the fitted concentration of half-maximal effect; % is set by controls: 0 for no effect and ±100 for the full control effect; nearly all actives have a fitted effect of over 50% in size
PI5P4Ka inh: inhibitors of human PI5P4K alpha; P48426; PI5P4Kalpha enzyme, ADP-Glo luminescence, 60 min; active compounds read low; max response, %; 330,000 compounds, 1.2% hits; active = max response of -50% or lower; inconclusive = between -30% and -50%; inactive = -30% or higher; note: value at the top dose of about 77 µM; % is set by controls: 0 for no effect and ±100 for the full control effect
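Compounds were pin-transferred onto PI5P4Kalpha and substrate in HEPES pH 7.4 buffer with EGTA, CHAPS and 5% DMSO. ATP (5 microM final) started the reaction, which ran 60 minutes at room temperature before ADP-Glo detection.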
BAZ2B block: BAZ2B (human) inhibition. Potency, µM (doses to about 114 µM), inactives show at the top dose activity change, negative = inhibition, actives largely listed as inhibitors. AlphaScreen BAZ2B-H3K14Ac peptide displacement. 360,000 compounds, 4.4% hits; note: potency is the fitted concentration of half-maximal effect; % is set by controls: 0 for no effect and ±100 for the full control effect; nearly all actives have a fitted effect of over 60% in size
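Complex of BAZ2B and biotin-H3K14Ac (50 nM apiece) forms over 30 min at RT, then faces library compounds up to 110 uM for another 30 min; AlphaScreen beads added, 20 min dark incubation, luminescence read.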
G9a inh: inhibitors of human histone lysine methyltransferase G9a. Q96KQ7. G9a H3K9 monomethylation, AlphaScreen, 2 h. Potency, µM (top dose mostly 102 µM), for inactives: at the highest dose activity, negative = inhibition, actives largely listed as inhibitors. 350,000 compounds, 8.8% hits. AID 504332; note: potency is the fitted concentration of half-maximal effect; % is set by controls: 0 for no effect and ±100 for the full control effect; nearly all actives have a fitted effect of over 75% in size
Target sequence (Q96KQ7 913-1193 limits assumed): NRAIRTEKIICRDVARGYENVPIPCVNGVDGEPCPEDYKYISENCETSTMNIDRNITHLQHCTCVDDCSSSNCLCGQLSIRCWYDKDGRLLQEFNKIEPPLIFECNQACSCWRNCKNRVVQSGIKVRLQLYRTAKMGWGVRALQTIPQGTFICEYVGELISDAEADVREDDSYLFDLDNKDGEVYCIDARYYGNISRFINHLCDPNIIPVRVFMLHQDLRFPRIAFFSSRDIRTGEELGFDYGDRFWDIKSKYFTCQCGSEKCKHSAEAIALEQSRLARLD
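Compounds were preincubated with 20 nM G9a for 15 min, after which biotinylated H3K9 peptide (500 nM) and SAM (20 uM) started a 2 h room-temperature reaction. Monomethylated product was quantified by antibody-based AlphaScreen chemiluminescence.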
ADP-Glo interf: interferes with ADP-Glo detection without enzyme present | Potency, µM (titrated, usually from 76.9 µM), for inactives: at the top dose activity change, negative = inhibition, usual class: inhibitors | shares compounds with PI5P4Ka inh | 1,100 tested, under 10 active | ADP-Glo detection counter-screen, luciferase luminescence, no enzyme
Active calls of the source: *; ? = inconclusive; . = no result given; ! = a repeat was not active; [ ] = remark or other dose. Unless noted, calls come from the whole dose curve; as a rule, active = well fitted curve in the direction sought with a large enough effect; inconclusive = small, poorly fitted or top-dose-only effect, or another doubt; inactive = no such curve, though single readings can be large; an effect the other way counts as inactive or inconclusive.

SMILES	PLK1 PBD inh	HP1b chromo inh	JMJD2A Tudor	PI5P4Ka inh	BAZ2B block	G9a inh	ADP-Glo interf
CC[C@]12c3[nH]c4cc(CCC(=O)N(C)C)ccc4c3CCN1C(=O)[C@@H](CC(=O)NCc1cccc(C(F)(F)F)c1)C[C@@H]2C(=O)N1CCN(C(=O)c2ccco2)CC1	2%	38%	-5%	1	.	.	.
CN(CC(=O)Nc1ccc(F)cc1)C(=O)c1cc(-c2ccco2)nc2ccccc12	?	-14%	?	-66*	40µM*	-10%[0.501 µM]	4%
CC1(C(=O)NS(=O)(=O)C2CC2)CCN(C(=O)c2ccccc2F)C1 (configuration not stated)	-11%	.	.	-78*	.	.	0%
O=C(COC(=O)c1ccc[n+]([O-])c1)Nc1cc([N+](=O)[O-])ccc1Cl	-5%	12%[57 µM]	-23%	-9	.	.	.
O=C(CCN1CCCCCC1)c1ccccc1	?	38%	6%[11.4 µM]	9	1%	?	.
CCc1ccc(NC(=O)CSc2c(C)cnc3c2c(=O)n(C)c(=O)n3C)cc1	.	32%	-2%	.	5%	-3%[59 µM]	.
COCCNc1nc(NCCOc2ccccc2)c2sc(-c3ccccc3)cc2n1	1%	.	.	.	.	.	-1%
COc1ccc(C(=O)NC(CCSC)C(=O)N2CCCCCC2)cc1 (configuration not stated)	0%	43%	-5%	-76*	-2%	14%	-1%
O=C(OCc1nnc(-c2ccccc2)o1)c1ccc(S(=O)(=O)NCc2ccco2)cc1	-26%	?	79µM*	-54*	79µM*	9%[12.7 µM]	-3%
COCCN(C(=O)COC(=O)Cc1coc2cc3c(cc12)CCC3)c1c(N)n(Cc2ccccc2)c(=O)[nH]c1=O	-9%	?	45µM*	-50*	50µM*	40µM*	-5%
CCC(C)CN1C(=O)CSCC1(C)C(=O)NC(C)C (configuration not stated)	-6%	.	.	0	.	.	.
CCCCCCn1nc(C(=O)N(CCOC)c2c(N)n(CCCC)c(=O)[nH]c2=O)c2ccccc2c1=O	1%	54%	7%	7	-27%	-39%[0.501 µM]	.
CCOc1ccc(CNC(=O)Cn2nc(C)c3nn(-c4ccc(Cl)cc4)c(C)c3c2=O)cc1OC	.	30%[57 µM]	-10%	.	3%	6%[59 µM]	.
CCCNc1c(F)c(F)c2c(C)c3ccccc3nc2c1F	?	80%	-6%	-66*	26%	2%[12.7 µM]	-14%
CCc1nnc2n1N(C(C)=O)C(c1ccc(C(C)(C)C)cc1)=C(C(C)=O)S2	.	8%	0%	.	1%	2%[59 µM]	.
CCc1nnc(NS(=O)(=O)c2ccc(NC(=O)Nc3ccc(OC)cc3)cc2)s1	-6%	16%	-14%	1	-9%	.	.
NS(=O)(=O)c1cccc(NC(=O)CSc2nnnn2-c2ccccc2)c1	2%	17%	-9%	-89*	-7%	16%[12.7 µM]	-6%
Cc1ccsc1C(=O)NNC(=O)Nc1ccc(Cl)c(Cl)c1	?	-17%	3%[11.4 µM]	9	3%	15%[59 µM]	.
CNc1oc(Cc2cccc3ccccc23)nc1C#N	-4%	1%	-29%	.	?	?	.
COc1ccc(CNC(=O)c2cc(S(=O)(=O)N3CCCCC3)ccc2Cl)cc1OC	2%	-1%	-7%	1	.	.	.
COc1ccccc1CNc1nc(NCc2ccc(C)cc2C)c2sccc2n1	0%	.	.	.	.	.	-6%
Cc1ccc2c(CNC3CCC(C)CC3)c(C(=O)O)n(Cc3cccc(F)c3)c2c1 (configuration not stated)	.	-3%	-24%	.	-20%	-32%[59 µM]	.
COc1ccc(CCNC(=O)c2cc(-c3ccco3)nc3ccccc23)cc1	?	?	45µM*	-61*	.	.	-1%
CCOc1ccc(CCNS(=O)(=O)c2cn(C)cn2)cc1OCC	-23%	7%	-23%	-26	-16%	52%	0%
CC1CCCCC12NC(=O)N(CC(=O)Nc1sc3c(c1C(N)=O)CCC3)C2=O (configuration not stated)	-15%	15%	-26%	-60*	?	?	0%
SMILES	PLK1 PBD inh	HP1b chromo inh	JMJD2A Tudor	PI5P4Ka inh	BAZ2B block	G9a inh	ADP-Glo interf
CCCCC1Cc2[nH][nH]c(=O)c2C(c2ccc(F)cc2)O1 (configuration not stated)	8.4µM*	.	.	-51*	.	.	-2%
N#Cc1nc(Nc2cccc3ccccc23)nc(NC2CCCC2)n1	.	.	-27%	.	.	.	.
CCCCNC(=S)NCCCN(Cc1ccc(Cl)c(Cl)c1)c1ccc(Br)cn1	.	.	-30%	.	.	.	.
COc1ccc(S(=O)(=O)N2CCN(C(=O)c3cc4c(s3)CCC4)CC2)cc1	?	?	7.9µM*	-82*	.	.	5%
O=C(COC(=O)C1CCCCC1)Nc1ccccc1OC(F)F	3µM*	6%	11µM*	-68*	.	56%	-5%
Cc1noc(C)c1C(=O)Nc1ccc(-n2ccc(C(F)(F)F)n2)cc1	-1%	-39%	-25%	?	3%	7%	4%
O=C(Cn1cc(C(F)(F)F)cc(Cl)c1=O)Nc1cccc(S(=O)(=O)N2CCCCC2)c1	-7%	16%	-24%	0	4%	-11%[12.7 µM]	.
O=C(COC(=O)c1ccc(NS(=O)(=O)c2cccs2)cc1O)Nc1nc2ccccc2s1	-19%	13%	-28%	-69*	-34%	.	5%
CC1CCN(C(=O)c2ccc(COc3ccccc3Cl)o2)CC1	-14%	14%	-5%	-55*	-5%	6%[12.7 µM]	-1%
CCCCNC(=O)c1onc(CSc2ccc(OC)cc2)c1C(=O)O	-17%	41%	-33%	-50*	-1%	?	-3%
CCN1CCN(Cc2ccc(NC(=O)c3cc(NC(=O)c4cc5cccc(OC)c5o4)cc(OC)c3)cc2C(F)(F)F)CC1	-11%	8%	?	-61*!	?	?	7%
Cc1ccc(CNc2ncnc3ccc(-c4ccoc4C)cc23)o1	.	.	.	.	.	.	0%
COCCCN(C(=O)c1cc(-c2ccco2)nc2ccccc12)c1c(N)n(Cc2ccccc2)c(=O)[nH]c1=O	-19%	-12%	?	-68*	?	45µM*	-11%
CCc1ccc(-n2nc(CO)c(C(=O)NC)n2)cc1	.	19%	-7%	.	-1%	8%[59 µM]	.
CC(C)CC(=O)NC1(C(F)(F)F)C(=O)N(CC(C)C)C2=C1C(=O)CC(C)(C)C2 (configuration not stated)	-5%	18%	6%	9	-2%	12%	.
